Source: PubChem BioAssay (EPA / NIEHS)
Inconclusive results are not listed. Calls of active or inactive are those of the source. Rule for the calls: active = hit-call score of the fitted dose curve at least 0.9, where 1 is the maximum; inconclusive = response in the unintended direction; inactive = score below 0.9.

Assay: TOX21_p53_BLA_p3_viability: Viability Assessment in the Tox21 HCT-116 p53 Agonism Beta-lactamase Assay, Phase 3 (AID 2283593);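 note: cells exposed to compound for 16 h before reading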
Summary of the method: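 HCT-116 cells (4000/well) rested 5 h at 37C, then got DMSO compounds by pin tool (217-fold dilution) for 16 h at 37C, 5% CO2. After the bla read, CellTiter-Glo was added and luminescence read at 30 min, room temperature.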

SMILES | outcome
CC(C)(C)c1nnc(NS(=O)(=O)c2ccccc2)s1 | inactive
CC(N)CN (centres undefined) | inactive
COc1cc(C(=O)N2CCCCCCC2)cc(OC)c1OC | inactive
C=CCCCCCC | inactive
CCC(O)c1ccccc1 (centres undefined) | inactive
CN1CCN(c2cc3c(cc2F)c(=O)c(C(=O)O)cn3-c2ccc(F)cc2)CC1 | inactive
COCc1ccc(COC)cc1 | inactive
CCCCc1ncc(/C=C(\Cc2cccs2)C(=O)O)n1Cc1ccc(C(=O)O)cc1 | inactive
C=CC(C)CCC=C(C)C (centres undefined) | inactive
CCCCOC(=O)CC#N | inactive
COC(C)OC | inactive
Cc1cc(N)c(S(=O)(=O)O)cc1Cl | inactive
CC(C)C(=O)OCC(C)(C)C(O)C(C)C (centres undefined) | inactive
CC1(C)S[C@@H]2[C@H](NC(=O)[C@@H](NC(=O)N3CCNC3=O)c3ccccc3)C(=O)N2[C@H]1C(=O)O | inactive
O=C(c1ccc(Cl)cc1)c1ccc(Cl)cc1 | inactive
Cc1cccc(C)c1NC(=O)NC1=CCCN1C | inactive
CCC(=O)Nc1ccc(O)cc1 | inactive

SMILES | outcome
NC(CO)C(=O)NNCc1ccc(O)c(O)c1O (centres undefined) | inactive
CC(=O)Nc1ccc(OCC(O)CNC(C)C)cc1 (centres undefined) | inactive
CCN1C(=O)c2ccccc2C1Nc1ccc(OCCN2CCCCC2)cc1 (centres undefined) | inactive
CC/C(=C(/CC)c1ccc(OP(=O)(O)O)cc1)c1ccc(OP(=O)(O)O)cc1 | inactive
CC(C)(C)NSc1nc2ccccc2s1 | inactive
CC(C)c1ccccc1C(C)C | inactive
COCCOC(=O)CC#N | inactive
CC(=O)OCC1=C(C(=O)O)N2C(=O)[C@@H](NC(=O)Cc3ccccc3)[C@H]2SC1 | inactive
Cc1ccccc1N1C(=O)c2cc(S(N)(=O)=O)c(Cl)cc2NC1C (centres undefined) | inactive
COc1ccc(-c2cc(=O)c3c(O)cc(O[C@@H]4O[C@H](CO[C@@H]5O[C@@H](C)[C@H](O)[C@@H](O)[C@H]5O)[C@@H](O)[C@H](O)[C@H]4O)cc3o2)cc1O | inactive
OC[C@H]1O[C@@H](OCCc2ccc(O)cc2)[C@H](O)[C@@H](O)[C@@H]1O | inactive
NCC1CCC(C(=O)Oc2ccc(CCC(=O)O)cc2)CC1 (centres undefined) | inactive
CCN(CCO)CCCC(C)Nc1ccnc2cc(Cl)ccc12 (centres undefined) | inactive
FC(F)(F)c1ccccc1-n1ccnc1 | inactive
CC(=O)OCC(=O)[C@@]1(O)[C@H](C)C[C@H]2[C@@H]3C[C@H](F)C4=CC(=O)C=C[C@]4(C)[C@H]3[C@@H](O)C[C@@]21C | inactive
CN(C)CCC(O)(c1ccccc1)c1ccccc1Cl (centres undefined) | inactive
CN[C@@H]1CCc2[nH]c3ccc(C(N)=O)cc3c2C1 | inactive
